Compound activity: PubChem, National Center for Advancing Translational Sciences (NCATS)
BRCA1 expr act: activators of BRCA1 expression | hit rate 1.1% among 380,000 | AID 624202 | MCF7-BRCA1-FFLuc reporter, luminescence, 48 h; response scale: scaled: vehicle 0%, 10 µM genistein 100% | Potency, µM (top dose mostly 46.1 µM), without a hit: top-dose activation, most hits filed as activators; note: potency is the fitted concentration of half-maximal effect; nearly all actives have a fitted effect of over 80% in size
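MCF7-BRCA1-FFLuc cells, 2000/well in phenol-red-free MEM, attached 2 h then treated 48 h at 37 C. Luciferase luminescence read 15 min after reagent; normalized to genistein maximum activation (10microM) and DMSO, concentration-response fitted.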
RXFP1 agonist: RXFP1 (human) receptor agonism | HEK293T-RXFP1 cAMP TR-FRET, 30 min; response scale: percent of porcine relaxin response, buffer zero | hit rate 0.3% among 370,000 | Potency, µM (series often up to 57.5 µM), for inactives: top-dose activation, most hits filed as activators | Q9HBX9; note: potency is the fitted concentration of half-maximal effect; % is set by controls: 0 for no effect and ±100 for the full control effect; nearly all actives have a fitted effect of over 60% in size
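cAMP rise read by TR-FRET after 30 min, 37C compound exposure (up to 58 uM) in RXFP1-transfected HEK293 cells with Ro 20174 present. EC50 from Hill-equation fits, with 29 nM porcine relaxin as 100% and buffer as basal.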
RXFP1 antag: antagonists of human relaxin receptor RXFP1; hit rate 0.59% among 350,000; HEK293-RXFP1, relaxin-stimulated cAMP HTRF, 30 min; hits give low values; activity change, negative = inhibition, % at 57.5 µM; Q9HBX9;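 active = activity change of -60% or lower, but not beyond a set lower limit; inconclusive = change between -60% and -40%, or beyond the set limit; inactive = change above -40%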; note: % is set by controls: 0 for no effect and ±100 for the full control effect
NPSR antag: antagonists of human neuropeptide S receptor cAMP signaling. CHO-NPSR cells, cAMP TR-FRET, antagonist mode. Q6W5P4. Potency, µM (top dose mostly 38.3 µM), without a hit: at the highest dose activity change, negative = inhibition, hits mostly inhibitors. hit rate 1% among 220,000; note: potency is the fitted concentration of half-maximal effect; % is set by controls: 0 for no effect and ±100 for the full control effect; nearly all actives have a fitted effect of over 50% in size
Target sequence (Q6W5P4 whole entry, looked up): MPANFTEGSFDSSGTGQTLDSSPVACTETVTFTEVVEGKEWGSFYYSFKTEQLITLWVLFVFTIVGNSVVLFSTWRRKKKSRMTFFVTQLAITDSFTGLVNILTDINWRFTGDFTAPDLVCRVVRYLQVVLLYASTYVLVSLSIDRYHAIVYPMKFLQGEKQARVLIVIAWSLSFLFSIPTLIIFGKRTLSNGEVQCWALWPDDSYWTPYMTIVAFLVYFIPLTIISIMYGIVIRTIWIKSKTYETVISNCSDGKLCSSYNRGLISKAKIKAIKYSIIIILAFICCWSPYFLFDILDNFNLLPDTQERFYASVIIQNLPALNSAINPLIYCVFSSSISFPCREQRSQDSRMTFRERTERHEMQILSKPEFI
Giardia killer: Giardia lamblia killing; Giardia lamblia trophozoite viability; activity change, % at 7.66 µM, hits read low; hit rate 0.15% among 340,000; in the data active = activity change below about -80%; inconclusive = between about -30% and that limit;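 note: parasites exposed to compound for two days anaerobically before the ATP read; % is set by controls: 0 for no effect and ±100 for the full control effect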
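Anaerobic 48 hrs incubation at 37 deg C of 100 trophozoites/well with test compounds; ATPLite 1-Step luminescence, 15-30 min RT, reports cellular ATP as viability.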
IL-2 act: activators of IL-2 | IL-2 activation reporter assay, cell-based qHTS; stimulated with anti-CD3/CD4/CD28 beads; in transgenic mouse T cells | activation, % (series mostly up to about 46 µM) | hit rate 0.065% among 360,000; in the data active = activation above about 50%; inconclusive = mostly about 30% to 49%; note: 0% is about no effect
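Unstimulated transgenic mouse T cells, 750 per well, received compound and, after 60 minutes, anti-CD3/anti-CD4 bead plus anti-CD28 stimulation. EGFP and DsRed were quantified after 18 hours.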
An asterisk follows results filed as active; ? = inconclusive; · = not tested or not shown; [ ] = another dose, or the depositor's remark. Hits are enriched below; roughly 1.9% of the tested compounds scored in any of these assays. Unless noted, calls come from the whole dose curve; as a rule, active = well fitted curve in the direction sought with a large enough effect; inconclusive = small, poorly fitted or top-dose-only effect, or another doubt; inactive = no such curve, though single readings can be large; an effect the other way counts as inactive or inconclusive.

SMILES	BRCA1 expr act	RXFP1 agonist	RXFP1 antag	NPSR antag	Giardia killer	IL-2 act
O=C(c1ccco1)N1CCN(Cc2ccc(F)cc2)CC1	27%	2%	·	·	2	1
COc1ccc2cnn(-c3ccc(OC(F)(F)Cl)cc3)c(=O)c2c1OC	12%	0%	-4	31%	2	0
O=C(NCc1ccco1)c1ccc2ccccc2c1	11µM*	1%	-18	3%[46.1 µM]	-1	1
O=C(O)C1CC=CCC1C(=O)N1CCN(c2nc(-c3ccccc3Cl)c3cc(Br)ccc3n2)CC1 (stereo not given)	-19%	29%	-25	13µM*	12	-2
COc1ccc(N=Nc2ccc(CO)cc2)cc1	?	·	-3	·	-16	-4
Cc1cccc2c(=O)c(C(=O)NCc3cccs3)c[nH]c12	13µM*	·	-8	·	-16	-1
CCCN1CNc2c(c(=O)[nH]c(=S)n2CCc2c(Cl)cccc2Cl)C1	-8%	·	·	·	-8	·
CC(=O)Nc1nnc(COc2ccc(Cl)cc2)s1	4.5µM*	-3%	-16	0%	7	-1
CCC(=O)c1ccc(OCc2ccccc2)c(OC)c1	6.3µM*	1%	-8	10%	4	0
Fc1ccccc1CSc1nnc(-c2cccs2)o1	4µM*	3%	-14	-10%[46.1 µM]	-3	-2
COc1ccccc1N1CCN(C(=O)CCCn2c(=S)[nH]c3ccccc3c2=O)CC1	-33%	·	-65*	·	·	-1
COc1ccccc1CNCCCCCCNCCCCCCCCNCCCCCCNCc1ccccc1OC	·	·	·	13µM*	·	·
Cc1nc(CNS(=O)(=O)c2cccc(F)c2)cs1	7%	0%	3	-17%[46.1 µM]	-3	-3
CCCCOc1ccc(CC(=O)N(C)OC)cc1	33%	·	·	·	·	·
CCCc1nnc(NC(=S)Nc2ccccc2)s1	2.2µM*	?	-29	-32%	14	0
O=S(c1ccc2ccccc2c1)c1cnns1 (stereo not given)	-102%	0%	-33	10µM*	3	-1
CC1CCN(S(=O)(=O)c2ccc(NC(=O)CNC3CCCCC3)cc2)CC1	5%	-3%	-104*	·	18	0
O=C(Nc1ccc(N2CCCCC2)cc1)c1ccc(F)cc1	?	-1%	-1	-12%[46.1 µM]	?	0
O=C1c2sc3nc4ccccc4n3c2C(=O)N1c1ccccc1Cl	38%	1%	-6	10µM*	22	-1
COc1ccc(NC(=O)c2ccc(NC(=O)CCS(=O)(=O)c3cccs3)cc2)cc1	-1%	0%	-97*	·	-4	1
CCc1ccc2nc3c(c(C(=O)O)c2c1)CCC3	3%	2%	1	-7%[46.1 µM]	0	0
O=C(N/N=C/c1ccc([N+](=O)[O-])o1)c1ccccc1-n1cccc1	-82%	1%	6	·	-99*	-1
CCOC(=O)c1oc2nc3c(cc2c1N)COC(C)(C)C3	7.9µM*	1%	-5	-1%[46.1 µM]	-17	-2
CCOC(=O)C1CCN(C(=O)c2ccc3c(c2)sc2nc(-c4ccccc4)cn23)CC1	·	0%	-24	·	·	·
COC(=O)c1oc2ccc(OC)cc2c1N	?	2%	-13	13%	-6	3
SMILES	BRCA1 expr act	RXFP1 agonist	RXFP1 antag	NPSR antag	Giardia killer	IL-2 act
CCc1ccc(NS(=O)(=O)c2ccc(-c3cc(C)no3)cc2)cc1	·	0%	-1	·	·	·
CC(NC(=O)/C(C#N)=C/c1ccc(Cl)c([N+](=O)[O-])c1)c1ccccc1 (stereo not given)	-91%	-1%	-104*	?	9	0
OC(c1ccc(F)cc1)c1nc(-c2cc3ccccc3o2)cs1 (stereo not given)	1.8µM*	·	·	·	·	0
CCOc1ccc(OCc2ccc(C(=O)Nc3cccnc3)o2)cc1	10%	2%	1	3%[46.1 µM]	-3	0
O=C(NN1C(=O)c2ccccc2NC1c1ccc([N+](=O)[O-])o1)c1ccc([N+](=O)[O-])cc1 (stereo not given)	-19%	2.8µM*	23	-32%	?	-3
COCCCOc1cc(C[C@@H](C[C@H](N)[C@@H](O)C[C@H](C(=O)NCC(C)(C)C(N)=O)C(C)C)C(C)C)ccc1OC	·	·	13	·	·	·
O=c1cc(-c2ccccc2)nc2cc(-c3ccc(Br)cc3)[nH]n12	19%	-3%	4	·	-17	-1
CCCn1c2ccccc2c2cnn(CC(=O)Nc3ccccc3OC)c(=O)c21	·	0%	-3	·	·	·
O=C(Nc1ccc(C(=O)N2CCOCC2)cc1)Nc1cccc(Cl)c1	11µM*	0%	4	-2%	-26	-2
COc1cccc(CNC(=O)c2oc3c(c2C)-c2nn(Cc4cccc(Cl)c4)cc2CC3)c1	·	0%	-118*	·	·	·
Cc1csc2c(N3CCCCC3)ncnc12	11µM*	-2%	0	-4%	-9	1
CC(CCC(C)[n+]1cccc(C#N)c1)[n+]1cccc(C#N)c1 (stereo not given)	1%	·	·	·	·	·
Cc1cc(Sc2ccc(Cl)cc2)nc2ccccc12	·	19%	-1	·	·	·
COc1cccc(/C=N/Nc2nc3ccccc3[nH]2)c1OC	7.9µM*	-2%	-12	-10%	-17	1
Cc1ccc2[nH]c3c(=S)nc[nH]c3c2c1	37%	3.5µM*	19	-54%	-19	4
Cc1cccc(-c2noc(C3CCCCC3)n2)c1	4.5µM*	-2%	-10	-4%[46.1 µM]	-8	-2
COc1ccc(N2CCN(c3nccs3)CC2)cc1	11µM*	3%	-5	·	13	0
C[C@@H]1CC=C[C@H]2[C@H]1C(=O)N(Cc1ccccc1)[C@H]2c1ccc(F)c(Br)c1	·	0%	·	4µM*	·	·
COc1ccc(-c2cc(OC(=O)c3ccccc3)c3c(C)oc(C)c3c(=O)c2)cc1OC	·	0%	-5	·	·	·
Cc1cccc(CCNC(=O)C2CCC(CNS(=O)(=O)c3c(C)cc(C)cc3C)CC2)c1 (stereo not given)	·	-1%	-27	·	·	·
CN1C(=O)/C(=C\c2ccc(OC(=O)c3ccco3)cc2)SC1=S	-4%	-1%	13	·	-1	8
Cc1cc(C)n2nc(SCC(=O)N3CCc4ccccc43)nc2n1	1%	3%	-10	20%	0	0
Cc1ccc(S(=O)(=O)NC(Cc2ccccc2)C(=O)NN)cc1 (stereo not given)	-5%	1%	-3	·	1	1
COc1cccc(/C=C/C(=O)Oc2ccc(C(=O)c3ccc(F)cc3)cc2)c1	10%	0%	-10	-9%[46.1 µM]	2	-1
C[n+]1ccc(/C=C/c2ccc(Br)cc2)cc1	-76%	2%	·	-11%[46.1 µM]	17	-6
O=P(O)(O)OC[C@@H](O)CO	·	·	3	·	·	·
